Data as given in PubChem BioAssay AID1159580 (chemical genetic matrix, 2015).
Out of some 5,500 compounds screened, about 2,000 (36%) were called active. About 18% were inconclusive and are not listed. Rule as the data show it: active = normalized growth mostly below about 0.91 (no sharp cut-off); inconclusive = no clear call, values can overlap the other calls; inactive = mostly above about 0.92. The list shows a part of the results.

Assay: chemical genetic growth profiling, strain panel (AID 1159580);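 also: tested at 20 µM; growth read once vehicle control cultures reached saturation at 30 °C; 1 = growth at the plate median or of vehicle wells; lower values mean less growth of the strain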
Conditions: S. cerevisiae deletion strains, growth OD
[1] = locus YMR307W, strain GAS1, stronger effect = lower value

Measured: normalized growth

CNCC(O)c1ccc(O)c(O)c1 (stereo not drawn)
inactive: locus YAL040C, strain CLN3, stronger effect = lower value 1.08 | locus YCL061C, strain MRC1 (second series), stronger effect = lower value 1 | locus YDR363W, strain ESC2, stronger effect = lower value 1.01 | locus YER002W, strain NOP16, stronger effect = lower value 1 | locus YGR078C, strain PAC10, stronger effect = lower value 1.02 | locus YGR229C, strain SMI1, stronger effect = lower value 0.982 | locus YJR075W, strain HOC1, stronger effect = lower value 1 | locus YMR263W, strain SAP30, stronger effect = lower value 1.01 | [1] 1 | locus YNL175C, strain NOP13, stronger effect = lower value 0.994 | locus YNL197C, strain WHI3, stronger effect = lower value 0.998 | locus YNL224C, strain SQS1, stronger effect = lower value 1.02 | locus YOR083W, strain WHI5 (second series), stronger effect = lower value 1.02

CCOC(=O)C(=O)C1(C(=O)OCC)Oc2cc(OC)cc(OC)c2C(=O)C1c1ccccc1 (stereo not drawn)
active: locus YBR021W, strain FUR4, stronger effect = lower value 0.818 | locus YGL167C, strain pmr1, stronger effect = lower value 0.911 | locus YJL129C, strain trk1, stronger effect = lower value 0.862 | locus YKR091W, strain srl3, stronger effect = lower value 0.929 | locus YLR330W, strain CHS5, stronger effect = lower value 0.906 | locus YLR418C, strain cdc73, stronger effect = lower value 0.804 | locus YNL071W, strain lat1, stronger effect = lower value 0.915 | locus YNL307C, strain MCK1, stronger effect = lower value 0.888 | locus YOR290C, strain snf2, stronger effect = lower value 0.863
inactive: locus YAL021C, strain ccr4, stronger effect = lower value 0.981 | locus YAL026C, strain drs2, stronger effect = lower value 0.96 | locus YAL030W, strain snc1, stronger effect = lower value 0.96 | locus YBL061C, strain skt5, stronger effect = lower value 0.951 | locus YBR009C, strain hhf1, stronger effect = lower value 0.908 | locus YBR023C, strain chs3, stronger effect = lower value 0.954 | locus YBR171W, strain sec66, stronger effect = lower value 0.939 | locus YBR229C, strain ROT2, stronger effect = lower value 0.986 | locus YBR231C, strain swc5, stronger effect = lower value 0.961 | locus YBR279W, strain paf1, stronger effect = lower value 0.965 | locus YCL011C, strain gbp2, stronger effect = lower value 0.925 | locus YCL016C, strain dcc1, stronger effect = lower value 0.972 | locus YCL029C, strain bik1, stronger effect = lower value 0.989 | locus YCL061C, strain MRC1, stronger effect = lower value 0.938 | locus YCL069W, strain vba3, stronger effect = lower value 0.96 | locus YCR088W, strain abp1, stronger effect = lower value 0.967 | locus YDL005C, strain med2, stronger effect = lower value 0.961 | locus YDL035C, strain GPR1, stronger effect = lower value 0.967 | locus YDL040C, strain nat1, stronger effect = lower value 0.961 | locus YDL074C, strain BRE1, stronger effect = lower value 0.913 | locus YDL101C, strain DUN1, stronger effect = lower value 0.959 | locus YDL185W, strain tfp1, stronger effect = lower value 0.969 | locus YDL192W, strain arf1, stronger effect = lower value 0.945 | locus YDR001C, strain nth1, stronger effect = lower value 0.947 | locus YDR069C, strain doa4, stronger effect = lower value 0.967 | locus YDR101C, strain arx1, stronger effect = lower value 0.955 | locus YDR137W, strain rgp1, stronger effect = lower value 0.904 | locus YDR159W, strain sac3, stronger effect = lower value 0.928 | locus YDR162C, strain NBP2, stronger effect = lower value 0.987 | locus YDR195W, strain ref2 1.01 | locus YDR297W, strain sur2, stronger effect = lower value 0.949 | locus YDR318W, strain mcm21, stronger effect = lower value 0.936 | locus YDR334W, strain swr1, stronger effect = lower value 0.965 | locus YDR335W, strain msn5, stronger effect = lower value 0.971 | locus YDR388W, stronger effect = lower value 0.968 | locus YDR392W, strain spt3, stronger effect = lower value 0.767 | locus YDR502C, strain sam2, stronger effect = lower value 0.928 | locus YEL003W, strain gim4, stronger effect = lower value 0.948 | locus YEL037C, strain rad23, stronger effect = lower value 0.964 | locus YEL061C, strain CIN8 (second series), stronger effect = lower value 0.929 | locus YEL061C, strain CIN8, stronger effect = lower value 0.99 | locus YER015W, strain faa2, stronger effect = lower value 0.952 | locus YER016W, strain bim1, stronger effect = lower value 0.976 | locus YER110C, stronger effect = lower value 0.953 | locus YER111C, strain swi4, stronger effect = lower value 0.946 | locus YER155C, strain BEM2 (second series), stronger effect = lower value 0.875 | locus YER155C, strain BEM2, stronger effect = lower value 0.966 | locus YER167W, strain BCK2, stronger effect = lower value 0.97 | locus YFR010W, strain ubp6, stronger effect = lower value 0.956 | locus YGL078C, strain dbp3, stronger effect = lower value 0.938 | locus YGL086W, strain mad1, stronger effect = lower value 0.942 | locus YGL173C, strain kem1, stronger effect = lower value 0.947 | locus YGL227W, strain vid30, stronger effect = lower value 0.926 | locus YGL240W, strain doc1, stronger effect = lower value 0.911 | locus YGL248W, strain PDE1, stronger effect = lower value 0.945 | locus YGL253W, strain hxk2, stronger effect = lower value 0.972 | locus YGR135W, strain pre9, stronger effect = lower value 0.915 | locus YGR252W, strain gcn5, stronger effect = lower value 0.791 | locus YHR013C, strain ard1, stronger effect = lower value 0.95 | locus YHR027C, strain rpn1, stronger effect = lower value 0.987 | locus YHR030C, strain SLT2, stronger effect = lower value 0.993 | locus YHR079C, strain IRE1 (second series), stronger effect = lower value 0.961 | locus YHR094C, strain hxt1, stronger effect = lower value 0.951 | locus YHR129C, strain ARP1, stronger effect = lower value 0.966 | locus YHR142W, strain chs7, stronger effect = lower value 0.95 | locus YHR200W, strain rpn10, stronger effect = lower value 0.942 | locus YIL066C, strain RNR3, stronger effect = lower value 0.983 | locus YIL073C, strain SPO22, stronger effect = lower value 0.929 | locus YIL125W, strain kgd1, stronger effect = lower value 0.971 | locus YIR030C, strain dcg1, stronger effect = lower value 0.962 | locus YJL092W, strain hpr5, stronger effect = lower value 0.941 | locus YJL095W, strain BCK1 (second series), stronger effect = lower value 0.973 | locus YJL095W, strain BCK1, stronger effect = lower value 0.907 | locus YJL115W, strain asf1, stronger effect = lower value 0.979 | locus YJL134W, strain LCB3, stronger effect = lower value 0.989 | locus YJL154C, strain vps35, stronger effect = lower value 0.968 | locus YJL164C, strain tpk1, stronger effect = lower value 0.95 | locus YJL166W, strain qcr8, stronger effect = lower value 0.926 | locus YJL168C, strain set2, stronger effect = lower value 0.966 | locus YJL187C, strain SWE1 (second series), stronger effect = lower value 0.948 | locus YJL187C, strain SWE1, stronger effect = lower value 0.953 | locus YJR043C, strain POL32, stronger effect = lower value 0.998 | locus YKL009W, strain mrt4, stronger effect = lower value 0.899 | locus YKL068W, stronger effect = lower value 0.955 | locus YKL085W, strain MDH1 (second series), stronger effect = lower value 0.959 | locus YKL085W, strain MDH1, stronger effect = lower value 0.959 | locus YKL160W, strain elf1, stronger effect = lower value 0.966 | locus YKL190W, strain CNB1, stronger effect = lower value 0.989 | locus YKR001C, strain vps1, stronger effect = lower value 0.958 | locus YKR026C, strain gcn3, stronger effect = lower value 0.932 | locus YLL001W, strain dnm1, stronger effect = lower value 0.964 | locus YLL026W, stronger effect = lower value 0.969 | locus YLL041C, strain sdh2, stronger effect = lower value 0.966 | locus YLR027C, strain aat2, stronger effect = lower value 0.95 | locus YLR039C, strain RIC1, stronger effect = lower value 0.983 | locus YLR058C, strain SHM2, stronger effect = lower value 0.959 | locus YLR102C, strain apc9, stronger effect = lower value 0.962 | locus YLR221C, strain rsa3, stronger effect = lower value 0.91 | locus YLR258W, strain gsy2, stronger effect = lower value 0.959 | locus YLR262C, strain YPT6 (second series), stronger effect = lower value 0.906 | locus YLR262C, strain YPT6, stronger effect = lower value 0.978 | locus YLR268W, strain sec22, stronger effect = lower value 0.955 | locus YLR320W, strain mms22, stronger effect = lower value 0.889 | locus YLR342W, strain FKS1, stronger effect = lower value 0.919 | locus YLR357W, strain rsc2, stronger effect = lower value 0.916 | locus YLR370C, strain arc18, stronger effect = lower value 0.938 | locus YLR371W, strain rom2, stronger effect = lower value 0.962 | locus YLR384C, strain iki3, stronger effect = lower value 0.95 | locus YML016C, strain PPZ1, stronger effect = lower value 0.989 | locus YML032C, strain rad52, stronger effect = lower value 0.961 | locus YML120C, strain ndi1, stronger effect = lower value 0.919 | locus YML124C, strain tub3, stronger effect = lower value 0.94 | locus YMR058W, strain fet3, stronger effect = lower value 0.946 | locus YMR078C, strain ctf18, stronger effect = lower value 0.94 | locus YMR125W, strain sto1, stronger effect = lower value 0.979 | locus YMR129W, stronger effect = lower value 0.936 | locus YMR205C, strain PFK2, stronger effect = lower value 0.877 | locus YMR223W, strain ubp8, stronger effect = lower value 0.949 | locus YMR231W, strain pep5, stronger effect = lower value 0.988 | [1] 0.949 | locus YNL067W, strain RPL9B, stronger effect = lower value 0.965 | locus YNL153C, strain GIM3, stronger effect = lower value 0.986 | locus YNL209W, strain ssb2, stronger effect = lower value 0.972 | locus YNL233W, strain BNI4, stronger effect = lower value 0.917 | locus YNL248C, strain rpa49, stronger effect = lower value 0.986 | locus YNL250W, strain rad50, stronger effect = lower value 0.96 | locus YNL271C, strain bni1, stronger effect = lower value 0.976 | locus YNL298W, strain CLA4, stronger effect = lower value 0.965 | locus YNL322C, strain KRE1 (second series), stronger effect = lower value 0.948 | locus YNL322C, strain KRE1, stronger effect = lower value 0.983 | locus YNR049C, strain mso1, stronger effect = lower value 0.966 | locus YNR052C, strain pop2, stronger effect = lower value 0.985 | locus YOL012C, strain htz1 1.05 | locus YOL147C, strain pex11, stronger effect = lower value 0.94 | locus YOR001W, strain rrp6, stronger effect = lower value 0.987 | locus YOR061W, strain CKA2, stronger effect = lower value 1 | locus YOR069W, strain VPS5, stronger effect = lower value 0.979 | locus YOR070C, strain gyp1, stronger effect = lower value 0.968 | locus YOR080W, strain dia2, stronger effect = lower value 0.965 | locus YOR083W, strain WHI5, stronger effect = lower value 0.956 | locus YOR106W, strain vam3, stronger effect = lower value 0.974 | locus YOR136W, strain idh2, stronger effect = lower value 0.962 | locus YOR144C, strain elg1, stronger effect = lower value 0.959 | locus YOR184W, strain ser1, stronger effect = lower value 0.876 | locus YOR265W, strain rbl2, stronger effect = lower value 0.964 | locus YOR270C, strain vph1, stronger effect = lower value 0.878 | locus YOR316C, strain cot1, stronger effect = lower value 0.963 | locus YPL051W, strain arl3, stronger effect = lower value 0.984 | locus YPL078C, strain atp4, stronger effect = lower value 0.964 | locus YPL106C, strain sse1, stronger effect = lower value 0.943 | locus YPL240C, strain hsp82, stronger effect = lower value 0.968 | locus YPR119W, strain clb2, stronger effect = lower value 0.946 | locus YPR141C, strain kar3, stronger effect = lower value 0.951 | locus YPR163C, strain tif3, stronger effect = lower value 0.97 | locus YPR167C, strain met16, stronger effect = lower value 0.929 | strain wtn01, stronger effect = lower value 0.945
